Inconclusive results are not listed. Calls of active or inactive are those of the source. Rule for the calls, unless noted: active = hit-call score of the fitted dose curve at least 0.9, where 1 is the maximum; inactive = score below 0.9.
Key:
[1] = read-out: Monokine induced gamma interferon (MIG), CXCL9 (gene 4283); assay: BSK_3C_MIG: BioMAP Diversity Plus: 3C Assay for Monokine induced gamma interferon (MIG) Biomarker Activity (AID 2283021); conditions: primary human endothelial cells (HUVEC); actives raise or lower the signal;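 for AC50: MIG protein level measured by immunoassay in the treated endothelial cultures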
Summary of the method: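 HUVEC primary endothelial cultures dosed with chemical; MIG quantified by ELISA at 24 h. Data fitted bidirectionally against DMSO control, with parallel SRB total-protein staining for cytotoxicity.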

[2] = biological target: human Vitamin D Receptor (VDR), VDR (gene 7421) (UniProt P11473); assay: ATG_VDR_TRANS: Attagene TRANS-FACTORIAL HepG2 Assay for human Vitamin D Receptor (VDR) (AID 2283022; active = hit-call score of the fitted dose curve at least 0.9, where 1 is the maximum)
Sequence of human Vitamin D Receptor (VDR), VDR (gene 7421) (P11473 whole entry, looked up, the tested form may be a part): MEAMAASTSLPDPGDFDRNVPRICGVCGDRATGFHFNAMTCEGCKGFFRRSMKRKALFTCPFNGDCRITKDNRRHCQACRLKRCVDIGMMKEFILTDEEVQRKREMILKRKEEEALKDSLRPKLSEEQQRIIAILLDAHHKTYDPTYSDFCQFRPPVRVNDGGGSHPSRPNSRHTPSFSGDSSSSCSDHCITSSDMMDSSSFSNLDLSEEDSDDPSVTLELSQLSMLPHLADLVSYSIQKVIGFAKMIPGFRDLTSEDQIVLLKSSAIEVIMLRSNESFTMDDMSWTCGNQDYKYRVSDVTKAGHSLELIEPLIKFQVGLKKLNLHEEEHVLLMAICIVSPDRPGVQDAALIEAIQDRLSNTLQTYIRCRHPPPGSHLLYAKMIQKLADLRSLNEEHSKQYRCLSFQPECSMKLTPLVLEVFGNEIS
Summary of the method: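 Transactivation by an exogenous VDR-Gal4 chimera in transiently transfected HepG2 cells was measured as reporter transcript level 24 hours after chemical treatment. RT-PCR products were analysed by capillary electrophoresis and fitted in the positive direction relative to DMSO.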

[3] = BSK_3C_SRB: Viability Assessment in the BioMAP Diversity Plus: 3C Assay (AID 2283023); conditions: primary human endothelial cells (HUVEC);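 note: fitted both ways against DMSO so a hit may be signal rise or drop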
Summary of the method: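 Cytotoxicity readout in parallel HUVEC 3C cultures: after 24 h compound exposure, cells fixed with 10% TCA, stained with 0.1% SRB and read at 560 nm. Gain or loss relative to DMSO fitted.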

[4] = read-out: Matrix Metallopeptidase 1 (MMP1), MMP1 (gene 4312); assay: BSK_BE3C_MMP1: BioMAP Diversity Plus: BE3C Assay for Matrix Metallopeptidase 1 (MMP1) Biomarker Activity (AID 2283024); conditions: primary human bronchial epithelial cells; actives raise or lower the signal
Summary of the method: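 Human primary bronchial epithelial cells (BE3C system) dosed for 24 h; MMP-1 quantified by ELISA. Bidirectional fit against DMSO; cytotoxicity tracked in parallel cultures by SRB total-protein staining.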

[5] = BSK_3C_Vis: BioMAP Diversity Plus: 3C Assay for Morphology Visualization (AID 2283025); conditions: primary human endothelial cells (HUVEC);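 note: fitted both ways so gain or loss versus DMSO counts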;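 for AC50: light microscopy image of cell morphology used as background control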
Summary of the method: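 Human umbilical vein endothelial cell morphology was inspected by light microscopy 24 h after chemical dosing; scored bidirectionally relative to DMSO.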

[6] = read-out: Pselectin, SELP (gene 6403); assay: BSK_4H_Pselectin: BioMAP Diversity Plus: 4H Assay for Pselectin Biomarker Activity (AID 2283026); conditions: primary human endothelial cells (HUVEC); actives raise or lower the signal
Summary of the method: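 Primary human umbilical vein endothelial cells were treated 24 h, and cell-surface P-selectin was then quantified by ELISA. Bidirectional fit versus DMSO; cytotoxicity checked in parallel cultures by SRB total-protein staining.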

[7] = BSK_4H_SRB: Viability Assessment in the BioMAP Diversity Plus: 4H Assay (AID 2283027); conditions: primary human endothelial cells (HUVEC);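 note: cells exposed to compound for 24 h before staining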;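 for AC50: curves fitted both ways versus DMSO so AC50 may be loss or gain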
Summary of the method: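 Human umbilical vein endothelial cells, 24 h after chemical dosing; total protein measured by 0.1% sulforhodamine B staining after 10% TCA fixation, read at 560 nm. Bidirectional fitting against DMSO.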

[8] = BSK_BE3C_SRB: Viability Assessment in the BioMAP Diversity Plus: BE3C Assay (AID 2283028); conditions: primary human bronchial epithelial cells
Summary of the method: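 Cytotoxicity read-out: SRB (0.1%) staining of TCA-fixed (10%) human lung bronchial epithelial cells, absorbance 560 nm, 24 h post-dosing. Curves fitted both directions relative to DMSO.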

[9] = read-out: Thrombomodulin, THBD (gene 7056); assay: BSK_3C_Thrombomodulin: BioMAP Diversity Plus: 3C Assay for Thrombomodulin Biomarker Activity (AID 2283029); conditions: primary human endothelial cells (HUVEC); actives raise or lower the signal
Summary of the method: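 Human umbilical vein endothelial cells were exposed to chemicals for 24 h; cell-surface thrombomodulin quantified by ELISA, with bidirectional fitting against DMSO baseline.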

[10] = read-out: Urokinase-type plasminogen activator receptor (uPAR), PLAUR (gene 5329); assay: BSK_4H_uPAR: BioMAP Diversity Plus: 4H Assay for Urokinase-type plasminogen activator receptor (uPAR) Biomarker Activity (AID 2283030); conditions: primary human endothelial cells (HUVEC); actives raise or lower the signal
Summary of the method: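 uPAR level read by ELISA on HUVEC cultures (BioMAP 4H) 24 h post-dosing, analyzed for gain or loss relative to DMSO. Parallel SRB staining assessed overt cytotoxicity.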

[11] = read-out: Vascular endothelial growth factor receptor 2 (Homo sapiens) (UniProt P35968); assay: BSK_4H_VEGFRII: BioMAP Diversity Plus: 4H Assay for Vascular endothelial growth factor receptor 2 (VEGFR2) Biomarker Activity (AID 2283031); conditions: primary human endothelial cells (HUVEC); actives raise or lower the signal
Summary of the method: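 Measured by ELISA after 24 h of compound treatment: VEGFR2 on primary human umbilical vein endothelial cells, fitted in both directions relative to DMSO. Parallel cultures received SRB staining (560 nm) for overt cytotoxicity.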

[12] = read-out: Human Leukocyte Antigen - DR isotype (HLADR), HLA-DRA (gene 3122); assay: BSK_BE3C_HLADR: BioMAP Diversity Plus: BE3C Assay for Human Leukocyte Antigen - DR isotype (HLADR) Biomarker Activity (AID 2283032); conditions: primary human bronchial epithelial cells; actives raise or lower the signal
Summary of the method: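 Human primary bronchial epithelial cells (BE3C system) exposed to compound for 24 hours; cell-surface HLA-DR measured by ELISA, fitted bidirectionally relative to DMSO. Total protein by SRB in parallel cultures tracked cytotoxicity.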

[13] = read-out: Vascular cell adhesion molecule 1 (VCAM1), VCAM1 (gene 7412); assay: BSK_4H_VCAM1: BioMAP Diversity Plus: 4H Assay for Vascular cell adhesion molecule 1 (VCAM1) Biomarker Activity (AID 2283033); conditions: primary human endothelial cells (HUVEC); actives raise or lower the signal
Summary of the method: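 Primary human umbilical vein endothelial cells, 4H stimulation system, treated for 24 h; cell-surface VCAM-1 quantified by ELISA. Bidirectional fitting against DMSO; cytotoxicity tracked by SRB total-protein staining in parallel cultures.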

[14] = read-out: Interferon-gamma inducible Protein 10 (IP10), CXCL10 (gene 3627); assay: BSK_BE3C_IP10: BioMAP Diversity Plus: BE3C Assay for Interferon-gamma inducible Protein 10 (IP10) Biomarker Activity (AID 2283034); conditions: primary human bronchial epithelial cells; actives raise or lower the signal
Summary of the method: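 Primary human bronchial epithelial cells, with IP-10 measured by ELISA 24 hours after chemical dosing. Bidirectional fit against DMSO; cytotoxicity checked by SRB total protein staining in parallel cultures.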

[15] = read-out: Monokine induced gamma interferon (MIG), CXCL9 (gene 4283); assay: BSK_BE3C_MIG: BioMAP Diversity Plus: BE3C Assay for Monokine induced gamma interferon (MIG) Biomarker Activity (AID 2283035); conditions: primary human bronchial epithelial cells; actives raise or lower the signal;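 note: MIG protein measured by ELISA in BE3C cultures after 24 h of dosing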
Summary of the method: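 Primary human bronchial epithelial cells treated for 24 h; MIG levels measured by ELISA, fitted bidirectionally versus DMSO. Parallel SRB total-protein staining assessed cytotoxicity.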

[16] = read-out: Transforming growth factor beta 1 (TGFb1), TGFB1 (gene 7040); assay: BSK_BE3C_TGFb1: BioMAP Diversity Plus: BE3C Assay for Transforming growth factor beta 1 (TGFb1) Biomarker Activity (AID 2283036); conditions: primary human bronchial epithelial cells; actives raise or lower the signal
Summary of the method: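 Primary human bronchial epithelial cells dosed with chemical; TGF-b1 measured by ELISA 24 h after dosing. Bidirectional curve fitting against DMSO negative control; SRB total-protein staining in parallel cultures gauged cytotoxicity.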

[17] = read-out: Plasminogen activator inhibitor-1 (PAI1), SERPINE1 (gene 5054); assay: BSK_BE3C_PAI1: BioMAP Diversity Plus: BE3C Assay for Plasminogen activator inhibitor-1 (PAI1) Biomarker Activity (AID 2283037); conditions: primary human bronchial epithelial cells; actives raise or lower the signal
Summary of the method: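 Primary human bronchial epithelial cells (BE3C system) exposed 24 h; PAI-1 quantified by ELISA. Parallel sulforhodamine B staining of total protein flags cytotoxicity. Bidirectional fit versus DMSO.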

[18] = read-out: urokinase plasminogen activator (uPA), PLAU (gene 5328); assay: BSK_BE3C_uPA: BioMAP Diversity Plus: BE3C Assay for urokinase plasminogen activator (uPA) Biomarker Activity (AID 2283038); conditions: primary human bronchial epithelial cells; actives raise or lower the signal
Summary of the method: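 ELISA for uPA on human primary bronchial epithelial cultures 24 h post-treatment, gain or loss against DMSO. Parallel SRB staining (0.1% after 10% TCA fixation, 560 nm) assessed overt cytotoxicity.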

[19] = read-out: Urokinase-type plasminogen activator receptor (uPAR), PLAUR (gene 5329); assay: BSK_BE3C_uPAR: BioMAP Diversity Plus: BE3C Assay for Urokinase-type plasminogen activator receptor (uPAR) Biomarker Activity (AID 2283039); conditions: primary human bronchial epithelial cells; actives raise or lower the signal;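 note: cells exposed to compound for one day before measurement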
Summary of the method: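 Primary human bronchial epithelial cells dosed for 24 h; uPAR quantified by ELISA with bidirectional fitting against DMSO. Overt cytotoxicity assessed in parallel cultures by SRB total-protein staining (0.1% SRB, 560 nm).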

[20] = read-out: Interleukin-6 (IL6), IL6 (gene 3569); assay: BSK_CASM3C_IL6: BioMAP Diversity Plus: CASM3C Assay for Interleukin-6 (IL6) Biomarker Activity for (AID 2283040); conditions: primary human coronary artery smooth muscle cells; actives raise or lower the signal

Measured: AC50

CN(C)c1ccc(C(=O)c2ccc(N(C)C)cc2)cc1
active: [3] 3.55 µM | [5] 5.81 µM | [7] 1.56 µM
inactive: all other assays above

CCCSC(=O)N(CCC)CCC
not listed: [16]
inactive: all other assays above

CCCCC(CC)COC(=O)c1ccc(C(=O)OCC(CC)CCCC)c(C(=O)OCC(CC)CCCC)c1 (stereo not drawn)
inactive: all assays above

COC(=O)c1ccccc1N
inactive: all assays above

O=C(O)C1C2CCC(O2)C1C(=O)O (stereo not drawn)
active: [3] 24.4 µM | [5] 9.13 µM | [6] 16 µM | [10] 18.6 µM | [13] 12.1 µM | [16] 18.6 µM
inactive: all other assays above

Clc1ccc(Cl)c(Cl)c1
inactive: all assays above

Nc1ccc(Cc2ccc(N)cc2)cc1
inactive: all assays above

O=[N+]([O-])C(Br)(CO)CO
active: [1] 34.9 µM | [3] 15.3 µM | [5] 37.5 µM | [6] 20 µM | [7] 20 µM | [10] 31.7 µM | [13] 27.1 µM | [18] 4.02 µM
inactive: all other assays above

Clc1ccccc1Cl
inactive: all assays above

CN(C)c1ccccc1
inactive: all assays above

OCCCl
inactive: all assays above

CC(C)(C)OOC(=O)c1ccccc1
inactive: all assays above

Nc1ccc(Cl)cc1N
active: [4] 1.69 µM | [6] 1.11 µM | [9] 785 nM | [13] 2.74 µM
not listed: [16]
inactive: all other assays above
